# Results taken from PubChem BioAssay (NCI).
# “And” between values parts separate entries of the source, which are not always exact repeats. Equal entries are not always repeated. The panel holds about 79,000 compounds, 15% with a hit somewhere; the sample as a whole holds those more often. A structure can be active in one record and inactive in another. The source made the active and inactive calls. Rule as the data show it: active = growth inhibition above about 70%; inactive = the rest.
# Columns and labels:
# [1] = NCI Yeast Anticancer Drug Screen. Data for the rad52 strain (AID 147);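 also: 0% = growth of vehicle-treated control cultures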; details: S. cerevisiae rad52 mutant growth inhibition, stronger effect = higher value
# Procedure, shortened: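 Growth of repair-deficient yeast cells was compared between compound-treated and vehicle-treated cultures to give percent inhibition.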
# [2] = NCI Yeast Anticancer Drug Screen. Data for the wt1 strain (AID 149);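 also: 0% = growth of vehicle-treated wt1 cultures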; details: S. cerevisiae wt1 strain (SPY 50644) growth inhibition, stronger effect = higher value
# Procedure, shortened: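 Measured: growth of wt1 yeast under compound versus vehicle treatment, reported as inhibition.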
# [3] = NCI Yeast Anticancer Drug Screen. Data for the rad50EPP+ strain (AID 151);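 also: 0% = growth of vehicle-treated control cultures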; details: S. cerevisiae rad50 mutant strain, stronger effect = higher value
# Procedure, shortened: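 Measured: growth inhibition of rad50EPP+ yeast. Reference: vehicle-treated controls. Screen uses strains with defined genetic alterations in DNA damage repair or cell cycle control.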
# [4] = NCI Yeast Anticancer Drug Screen. Data for the mgt1 strain (AID 153); details: S. cerevisiae mgt1 mutant growth inhibition, stronger effect = higher value
# Procedure, shortened: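 Compounds were applied to mgt1 mutant yeast, and growth was then compared against vehicle-treated control cultures to give percent inhibition.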
# [5] = NCI Yeast Anticancer Drug Screen. Data for the rad50 strain (AID 155);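 also: 0% = growth of vehicle-only cultures of the same strain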; details: S. cerevisiae rad50 strain growth inhibition, stronger effect = higher value
# Procedure, shortened: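 Growth of the mutant yeast was measured after compound exposure and referenced to vehicle-treated cultures.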
# [6] = NCI Yeast Anticancer Drug Screen. Data for the mec2-1 strain (AID 157); details: S. cerevisiae mec2-1 strain, stronger effect = higher value
# Procedure, shortened: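 Compounds were applied to mec2-1 yeast cells. Their growth was then compared with that of vehicle-treated cultures to give growth inhibition.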
# [7] = NCI Yeast Anticancer Drug Screen. Data for the rad14 strain (AID 159);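 also: 0% = growth of vehicle-treated control cultures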; details: S. cerevisiae rad14 strain growth inhibition, stronger effect = higher value
# Procedure, shortened: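 Here, inhibition of yeast growth was measured after compound exposure, using a strain with a genetic defect in DNA damage repair and vehicle-treated cultures as the reference.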
# [8] = NCI Yeast Anticancer Drug Screen. Data for the sgs1 mgt1 strain (AID 161);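 also: 0% = growth of cultures given vehicle only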; details: S. cerevisiae sgs1 mgt1 strain, stronger effect = higher value
# Procedure, shortened: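 Growth of a repair-deficient yeast mutant was monitored after compound treatment and expressed as inhibition relative to vehicle-treated cultures.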
# [9] = NCI Yeast Anticancer Drug Screen. Data for the CLN2oe strain (AID 163);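 also: 0% = growth of vehicle-only control cultures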; details: S. cerevisiae CLN2oe strain, stronger effect = higher value
# Procedure, shortened: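 Cells of an engineered yeast line with disturbed cell-cycle regulation are treated with compound. Inhibition of growth is then calculated relative to the vehicle-treated reference.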
# [10] = NCI Yeast Anticancer Drug Screen. Data for the cln2 rad14 strain (AID 165);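 also: 0% = growth equal to vehicle treated cultures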; details: S. cerevisiae cln2 rad14 strain, stronger effect = higher value
# Procedure, shortened: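 Strain: cln2 rad14 yeast, altered in cell cycle control and DNA damage repair. Read-out: growth inhibition vs vehicle.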
# [11] = NCI Yeast Anticancer Drug Screen. Data for the bub3 strain (AID 167); details: S. cerevisiae bub3 mutant strain, stronger effect = higher value
# Procedure, shortened: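 Whole-cell yeast assay. The mutant strain was incubated with compounds, and growth inhibition was determined by comparison with vehicle-treated cells.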
# [12] = NCI Yeast Anticancer Drug Screen. Data for the wt2 strain (AID 169);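 also: 0% = growth of vehicle-treated yeast cultures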; details: S. cerevisiae wt2 strain growth inhibition, stronger effect = higher value
# Procedure, shortened: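 Growth of compound-treated yeast is measured and expressed as inhibition relative to vehicle-only controls.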
# [13] = NCI Yeast Anticancer Drug Screen. Data for the mlh1 strain (AID 171);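 also: 0% = growth of vehicle-treated control cultures of the same strain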; details: S. cerevisiae mlh1 strain growth inhibition, stronger effect = higher value
# Procedure, shortened: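 Test agents were incubated with yeast bearing a defined DNA damage repair or cell cycle control alteration; values are growth inhibition normalised to vehicle-treated cultures.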
# [14] = NCI Yeast Anticancer Drug Screen. Data for the sgs1 strain (AID 173);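 also: 0% = growth of vehicle-only control cultures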; details: S. cerevisiae sgs1 mutant, stronger effect = higher value
# Procedure, shortened: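 Strain with an altered DNA repair or cell cycle pathway exposed to compound. Growth then measured. Value = inhibition versus vehicle control.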
# [15] = NCI Yeast Anticancer Drug Screen. Data for the mlh1 rad18 strain (AID 175); details: S. cerevisiae mlh1 rad18 strain growth inhibition, stronger effect = higher value
# Procedure, shortened: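 A repair-deficient yeast strain is exposed to test compound, and growth is scored relative to vehicle-treated controls.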
# [16] = NCI Yeast Anticancer Drug Screen. Data for the rad18 strain (AID 177); details: S. cerevisiae rad18 mutant growth inhibition, stronger effect = higher value
# Procedure, shortened: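 DNA-repair-defective yeast; compound treatment; growth inhibition scored against vehicle.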
# [17] = at 5.0 µM (retest, dose inferred, filed as 0.5)
# [18] = at 50.0 µM (retest, dose inferred, filed as 5.0)
structure (smiles),measurement,setting,value
O=C(O)c1ccc(N2C(=O)C=CC2=O)cc1,growth inhibition,[1]; at 1.2 µM,1% (inactive)
same,growth inhibition,[1]; at 3.7 µM,7% (inactive)
same,growth inhibition,[1]; at 11.0 µM,8% (inactive)
same,growth inhibition,[1]; at 33.0 µM,27% (inactive)
same,growth inhibition,[1]; at 100.0 µM,74% (active)
same,growth inhibition,[2]; at 1.2 µM,-3% (inactive)
same,growth inhibition,[2]; at 3.7 µM,-2% (inactive)
same,growth inhibition,[2]; at 11.0 µM,1% (inactive)
same,growth inhibition,[2]; at 33.0 µM,10% (inactive)
same,growth inhibition,[2]; at 100.0 µM,53% (inactive)
same,growth inhibition,[3]; at 1.2 µM,2% (inactive)
same,growth inhibition,[3]; at 3.7 µM,5% (inactive)
same,growth inhibition,[3]; at 11.0 µM,8% (inactive)
same,growth inhibition,[3]; at 33.0 µM,22% (inactive)
same,growth inhibition,[3]; at 100.0 µM,40% (inactive)
same,growth inhibition,[4]; at 1.2 µM,1% (inactive)
same,growth inhibition,[4]; at 3.7 µM,1% (inactive)
same,growth inhibition,[4]; at 11.0 µM,3% (inactive)
same,growth inhibition,[4]; at 33.0 µM,18% (inactive)
same,growth inhibition,[4]; at 100.0 µM,62% (inactive)
same,growth inhibition,[5]; at 1.2 µM,3% (inactive)
same,growth inhibition,[5]; at 3.7 µM,11% (inactive)
same,growth inhibition,[5]; [17],-8% (inactive) and 7% (inactive)
same,growth inhibition,[5]; at 11.0 µM,14% (inactive)
same,growth inhibition,[5]; at 33.0 µM,33% (inactive)
same,growth inhibition,[5]; [18],44% (inactive) and 25% (inactive)
same,growth inhibition,[5]; at 50.0 µM,30% (inactive) and 72.7% (active)
same,growth inhibition,[5]; at 100.0 µM,80% (active)
same,growth inhibition,[6]; at 1.2 µM,-7% (inactive)
same,growth inhibition,[6]; at 3.7 µM,-4% (inactive)
same,growth inhibition,[6]; [17],5% (inactive) and 7% (inactive)
same,growth inhibition,[6]; at 11.0 µM,0% (inactive)
same,growth inhibition,[6]; at 33.0 µM,21% (inactive)
same,growth inhibition,[6]; [18],15% (inactive) and 24% (inactive)
same,growth inhibition,[6]; at 50.0 µM,17.6% (inactive) and 32.5% (inactive)
same,growth inhibition,[6]; at 100.0 µM,56% (inactive)
same,growth inhibition,[7]; at 1.2 µM,-3% (inactive)
same,growth inhibition,[7]; at 3.7 µM,-6% (inactive)
same,growth inhibition,[7]; at 11.0 µM,3% (inactive)
same,growth inhibition,[7]; at 33.0 µM,12% (inactive)
same,growth inhibition,[7]; at 100.0 µM,38% (inactive)
same,growth inhibition,[8]; [17],9% (inactive) and 8% (inactive)
same,growth inhibition,[8]; [18],56% (inactive) and 22% (inactive)
same,growth inhibition,[8]; at 50.0 µM,11.9% (inactive) and 59.4% (inactive)
same,growth inhibition,[9]; at 1.2 µM,1% (inactive)
same,growth inhibition,[9]; at 3.7 µM,4% (inactive)
same,growth inhibition,[9]; at 11.0 µM,6% (inactive)
same,growth inhibition,[9]; at 33.0 µM,18% (inactive)
same,growth inhibition,[9]; at 100.0 µM,39% (inactive)
same,growth inhibition,[10]; [17],-35% (inactive) and 5% (inactive)
same,growth inhibition,[10]; [18],-2% (inactive) and 6% (inactive)
same,growth inhibition,[10]; at 50.0 µM,43.3% (inactive) and 26.8% (inactive)
same,growth inhibition,[11]; at 1.2 µM,-7% (inactive)
same,growth inhibition,[11]; at 3.7 µM,-23% (inactive)
same,growth inhibition,[11]; [17],-13% (inactive) and -1% (inactive)
same,growth inhibition,[11]; at 11.0 µM,-3% (inactive)
same,growth inhibition,[11]; at 33.0 µM,4% (inactive)
same,growth inhibition,[11]; [18],10% (inactive) and -10% (inactive)
same,growth inhibition,[11]; at 50.0 µM,-2.9% (inactive) and -0.2% (inactive)
same,growth inhibition,[11]; at 100.0 µM,39% (inactive)
same,growth inhibition,[12]; at 1.2 µM,-2% (inactive)
same,growth inhibition,[12]; at 3.7 µM,-1% (inactive)
same,growth inhibition,[12]; at 11.0 µM,5% (inactive)
same,growth inhibition,[12]; at 33.0 µM,22% (inactive)
same,growth inhibition,[12]; at 100.0 µM,68% (inactive)
same,growth inhibition,[13]; at 1.2 µM,-2% (inactive)
same,growth inhibition,[13]; at 3.7 µM,5% (inactive)
same,growth inhibition,[13]; at 11.0 µM,10% (inactive)
same,growth inhibition,[13]; at 33.0 µM,25% (inactive)
same,growth inhibition,[13]; at 100.0 µM,61% (inactive)
same,growth inhibition,[14]; at 1.2 µM,0% (inactive)
same,growth inhibition,[14]; at 3.7 µM,4% (inactive)
same,growth inhibition,[14]; at 11.0 µM,14% (inactive)
same,growth inhibition,[14]; at 33.0 µM,31% (inactive)
same,growth inhibition,[14]; at 100.0 µM,67% (inactive)
same,growth inhibition,[15]; [17],-6% (inactive) and 4% (inactive)
same,growth inhibition,[15]; [18],41% (inactive) and 20% (inactive)
same,growth inhibition,[15]; at 50.0 µM,20.1% (inactive) and 27.3% (inactive)
same,growth inhibition,[16]; at 1.2 µM,1% (inactive)
same,growth inhibition,[16]; at 3.7 µM,3% (inactive)
same,growth inhibition,[16]; at 11.0 µM,4% (inactive)
same,growth inhibition,[16]; at 33.0 µM,22% (inactive)
same,growth inhibition,[16]; at 100.0 µM,72% (active)
